Rows were chosen to be rich in hits. Some 9.9% of all compounds tested hit in one or more screens of this group.
KB-3-1 tox – KB-3-1 parental cell cytotoxicity. Potency, µM (highest dose often 46.1 µM), most hits filed as cytotoxic. KB-3-1 viability, CellTiter-Glo ATP luminescence, 72 h. AID 1347075. 400,000 tested, 1.4% active; also: nearly all actives have a fitted effect of over 60% in size
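Cells are dispensed, compounds pinned in, plates held at 37 °C for 72 h, then CellTiter-Glo is added and luminescence read after 10 minutes. Cell line: parental KB-3-1 in phenol-red-free DMEM, 10% FBS.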
SW480 rerep – induces DNA re-replication in SW480 colon adenocarcinoma cells. 340,000 tested, 1.8% active. Potency, µM (doses to about 46.1 µM), actives largely listed as activators. AID 624297. SW480 DNA re-replication, Hoechst DNA content imaging, 48 h; also: nearly all actives have a fitted effect of over 55% in size
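Compounds, transferred as 23 nL by pin tool, were incubated with cells for 48 hr; DNA content per nucleus was then quantified by Hoechst staining and fluorescence plate imaging.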
MCF10A rerep – induces DNA re-replication in MCF 10a normal breast cells; MCF 10A DNA re-replication, Hoechst nuclear intensity, 48 h; Potency, µM (series often up to 46.1 µM), most hits filed as activators; 350,000 tested, 2.9% active; AID 624296; also: nearly all actives have a fitted effect of over 50% in size
KB-V1 MDR tox – kills drug-selected multidrug resistant KB-V1 cells | KB-V1 MDR cells viability, CellTiter-Glo, 72 h | Potency, µM (top dose mostly 46.1 µM), actives largely listed as cytotoxic | 400,000 tested, 3.4% active | AID 1347076; also: nearly all actives have a fitted effect of over 60% in size
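KB-V1, DMEM (no phenol red) + 10% FBS; cpd pin-transferred, titration series; 72 h, 37 degrees C; CellTiter-Glo, luminescence. Data normalized, curve-fit.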
IL-1B inflam inh – inhibitors of inflammasome signaling (IL-1 beta secretion) | THP-1 LPS/ATP IL-1B secretion, AlphaLISA, 16 h; active compounds read low | activity change, % at 57.5 µM | 360,000 tested, 4.7% active | AID 743279; in the data active = activity change below about -50%; inconclusive = mostly about -30% to -49%
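THP-1 cells pretreated 1 hr with compounds (up to 57.5 uM final), then stimulated with LPS (250 ng/mL final) plus ATP (1.25 mM final); secreted IL-1B measured by AlphaLISA after 16 hr, decreased signal indicating inhibition.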
Large screens that a line does not name were inactive. Unless noted, calls follow the shape of the dose curve; as a rule, active = well fitted curve in the direction sought with a large enough effect; inconclusive = small, poorly fitted or top-dose-only effect, or another doubt; inactive = no such curve, though single readings can be large; an effect the other way counts as inactive or inconclusive.

C#CCN1CCc2onc(-c3ccc(Br)cc3)c2C1=O	KB-3-1 tox inconclusive, KB-V1 MDR tox 18µM (no result: SW480 rerep, MCF10A rerep)
O=C(Nc1cccc(F)c1)N1CCCC(CNS(=O)(=O)Cc2ccccc2)C1 (stereo not given)	KB-V1 MDR tox inconclusive
COC(=O)c1ccc(Cn2c(C)c(C(=O)Nc3cccc(Oc4ccccc4)c3)sc2=O)o1	KB-3-1 tox inconclusive, KB-V1 MDR tox 12µM, IL-1B inflam inh inconclusive (no result: SW480 rerep, MCF10A rerep)
O=C(CC1C(=O)NCCN1Cc1ccc(-c2ccccc2)cc1)NCC1CC1 (stereo not given)	SW480 rerep inconclusive, KB-V1 MDR tox inconclusive, IL-1B inflam inh -54
CN(C)S(=O)(=O)n1cc(/C=C(\NC(=O)c2ccccc2Cl)C(=O)N2CCCC2)c2ccccc21	none
NC1=NC[C@@H](CC2CCCCC2)N1CCc1cc(C(F)(F)F)cc(C(F)(F)F)c1	MCF10A rerep inconclusive, IL-1B inflam inh -109
Clc1ccccc1Nc1nc(-c2cccnc2)cs1	KB-V1 MDR tox inconclusive, IL-1B inflam inh -87
COc1ccc(/C=C2/SC(=S)N(CCCC(=O)N3CCN(C)CC3)C2=O)cc1	KB-3-1 tox inconclusive, MCF10A rerep inconclusive, KB-V1 MDR tox inconclusive
OCC1(Cc2ccc(Cl)cc2)CCN(CC2CC=CCC2)CC1 (stereo not given)	KB-3-1 tox inconclusive, MCF10A rerep inconclusive, KB-V1 MDR tox inconclusive, IL-1B inflam inh -61.7
COc1ccc(NC(=O)COc2nc3ccccc3nc2N2CCOCC2)c(OC)c1	none
c1ccc(Nc2c3c(nc4ccccc24)CCC3)cc1	KB-V1 MDR tox inconclusive
CC(=O)Nc1ccccc1NC(=O)C/C(C)=N/NC(=O)c1ccc([N+](=O)[O-])c(Cl)c1	MCF10A rerep inconclusive
COc1cc(OC)c(NC(=O)c2cc3c(s2)-c2ccc(Cl)cc2SC3)cc1Cl	none (no result: SW480 rerep, MCF10A rerep, IL-1B inflam inh)
CCCCN(CC)CCCNC(=O)c1cc2cc3ccc(OC)cc3nc2o1	IL-1B inflam inh -50
CC(Sc1c[nH]c2ccccc12)C(=O)O (stereo not given)	SW480 rerep inconclusive, MCF10A rerep 8.2µM
O=[N+]([O-])c1ccc(CN2CCOCCOCCN(Cc3ccc([N+](=O)[O-])cc3)CCOCC2)cc1	KB-V1 MDR tox inconclusive, IL-1B inflam inh -142.0
CCOC(=O)c1nn(-c2ccccc2)c(C#N)c1NC(=O)c1nn(CC)cc1Br	none
c1nc(N2CCCC2)c2[nH]cnc2n1	KB-V1 MDR tox inconclusive
Cc1cc(C)nc(NC(=NCCc2c[nH]c3ccccc23)NC(=O)Nc2ccc(Cl)c(Cl)c2)n1	KB-3-1 tox inconclusive, MCF10A rerep inconclusive
CC(C)(C)OC(=O)N1CCC(NC(=O)c2nc[nH]c2C(=O)NCC(=O)OCc2ccccc2)CC1	MCF10A rerep inconclusive
CCc1nnc(NC(=O)CSc2nc3c(C)cccc3[nH]2)s1	none
O=C(Cc1ccccc1)NC1CCN(Cc2ccccc2)CC1	none
Cc1ccccc1Nc1c(F)c(F)c(F)c(F)c1C(=O)O	SW480 rerep inconclusive
CCn1nc(NC(=O)c2ccncc2)c2cc3cccc(C)c3nc21	none
Cc1ccc(S(=O)(=O)N(C)c2ccc(C(=O)Nc3c(C)n(C)n(-c4ccccc4)c3=O)cc2)cc1	none
O=C(Cn1nnc2sc(-c3ccccc3)cc2c1=O)Nc1cccc(C(F)(F)F)c1	none (no result: SW480 rerep, MCF10A rerep, IL-1B inflam inh)
COc1ccccc1C1C=C(c2ccccc2)Nc2nnnn21 (stereo not given)	KB-3-1 tox 13µM, SW480 rerep inconclusive, MCF10A rerep 7.3µM, KB-V1 MDR tox 8.2µM
Cc1ccc(/C=N/NC(=O)CNC(=O)c2cccc([N+](=O)[O-])c2C)o1	none
O=C(c1cc(Br)ccc1O)N1CCN(S(=O)(=O)Cc2ccccc2)CC1	KB-V1 MDR tox inconclusive
COc1cc(C(=O)Nc2nc3c(s2)Cc2c(Br)ccc(OC)c2-3)cc(OC)c1OC	none (no result: SW480 rerep, MCF10A rerep, IL-1B inflam inh)
N#C/C(=C(/O)CSc1ncn[nH]1)c1nc2ccccc2[nH]1	MCF10A rerep inconclusive
Cc1ccc(NC(=O)CN(C)S(=O)(=O)c2cccs2)cc1C	KB-3-1 tox inconclusive, KB-V1 MDR tox inconclusive
Cc1ccc(C(=O)Nc2cccc(C(=O)NCc3ccco3)c2)cc1	KB-3-1 tox 3.3µM
CCN1CCN(c2nc(-c3ccccc3)c3ccccc3n2)CC1	SW480 rerep 21µM, MCF10A rerep 15µM, IL-1B inflam inh inconclusive
Cc1c(C(=O)N(C)Cc2ccccc2)oc2ccc(S(=O)(=O)N3CCCC3)cc12	none
COc1ccc(C(=O)CN2Cc3ccccc3C2=N)cc1	none
Cc1ccc(N=Cc2cc3c(cc2O)OC(N)=C(C#N)C3c2ccccc2)cc1 (stereo not given)	KB-3-1 tox inconclusive, SW480 rerep inconclusive, MCF10A rerep 18.4µM, IL-1B inflam inh inconclusive
N#CC1=C(N)C2=CCCC[C@H]2[C@H](c2cccc(F)c2)C1(C#N)C#N	MCF10A rerep 21µM, IL-1B inflam inh -94
CC(C)(C)NC(=O)Cn1cc(S(=O)(=O)Cc2ccccc2Cl)c2ccccc21	none (no result: SW480 rerep, MCF10A rerep, IL-1B inflam inh)
